# Source: PubChem BioAssay AID463195 (Sanford-Burnham Center for Chemical Genomics, 2010)
# About 4,600 (1.4%) of roughly 330,000 compounds were called active.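 Rule for the calls: active = inhibition of 40% or more at the single tested concentration; inactive = the rest.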 The full list was thinned out, with actives kept by preference.
# Assay: wild-type TIM10 yeast growth inhibition – luminescence, uHTS, counter-screen for tim10-1 yeast inhibitor project, primary screen (AID 463195);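 note: wild-type TIM10 isogenic control strain grown at permissive 25 °C; 0% = DMSO yeast wells and 100% = minimal medium wells without yeast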
# Conditions: S. cerevisiae TIM10 strain growth, BacTiter-Glo luminescence, 24 h; at 10 µM; hits give high values
row,SMILES,inhibition
1,O=C1CCN(C(=O)Nc2ccccc2)N1,-12.2% (inactive)
2,CC(C)c1nc(SCC(=O)Nc2cccc(C(=O)O)c2)c2c3c(sc2n1)CCCC3,6.83% (inactive)
3,C=CCNC(=S)NNC(=O)c1ccc(Br)o1,-5.99% (inactive)
4,COc1cccc(CNc2nc(C(F)(F)F)nc3ccccc23)c1,44.2% (active)
5,COc1ccc(Cn2c(-c3ccc(Cl)cc3)c[n+]3ccccc23)cc1,45.6% (active)
6,Cc1cccc(/C(N)=N/OC(=O)c2ccccc2Cl)c1,71.3% (active)
7,O=C(Nc1cccc(S(=O)(=O)N2CCCC2)c1)c1cncc(Br)c1,97% (active)
8,Cc1cc(-c2nnc(SCC(=O)Nc3ccc(S(N)(=O)=O)cc3)n2N)n[nH]1,-1.79% (inactive)
9,CC(C)(C)n1ncc2c(=O)n(Cc3c(Cl)cccc3Br)cnc21,5.55% (inactive)
10,C=C1C2C[C@H](O)C(C)(C)[C@@]2(O)[C@H](O)C[C@]23C[C@@](C)(O)[C@H](CC[C@H]12)[C@H]3O (some centres undefined),-10.5% (inactive)
11,CSc1ccc(C(=O)C2CCCN(C(=O)c3ccc(C)nc3)C2)cc1 (centres undefined),-8.56% (inactive)
12,O=C(CN1CCCCC1)N1c2ccccc2Sc2ccc(C(F)(F)F)cc21,13.9% (inactive)
13,CC(C)CC(=O)NC(=S)Nc1cc(C(=O)O)ccc1Cl,-4.57% (inactive)
14,CCCc1[nH]nc2c1C(c1ccc(Br)s1)C(C#N)=C(N)O2 (centres undefined),66.7% (active)
15,O/N=C(\c1ccc2c(c1)OCCO2)C1CCCCC1,3.12% (inactive)
16,Cc1cc(C)c(S(=O)(=O)N2CCC(C(=O)OCc3c(C)noc3C)CC2)c(C)c1,8.76% (inactive)
17,CC/S(CC1CC1(Cl)Cl)=N\S(=O)(=O)c1ccc(C)cc1 (centres undefined),0.564% (inactive)
18,Cn1c(=O)c2c(SCC(=O)NCC3CCCO3)nc(CC(C)(C)C)nc2n(C)c1=O (centres undefined),20.8% (inactive)
19,CCSc1ncnc2c(C#N)c3n(c12)CCCCC3,-29.8% (inactive)
20,c1ccc(-c2nccc(-c3ccc(-n4cnc5ccccc54)cc3)n2)nc1,46% (active)
21,Fc1ccccc1N=C1Nc2cccc3cccc1c23,5.3% (inactive)
22,O=C(CSc1ccc(-c2ccco2)nn1)Nc1cccc(F)c1,6.71% (inactive)
23,CCn1c(=O)c([N+](=O)[O-])c(NCc2ccc3c(c2)OCO3)c2ccccc21,15.2% (inactive)
24,O=C1c2ccccc2C(=O)c2c1cccc2N1CCN(Cc2ccccc2)CC1,41.3% (active)

row,SMILES,inhibition
1,c1ccc(COc2ccccc2CNCc2cccnc2)cc1,-6.88% (inactive)
2,CCN(CC)S(=O)(=O)c1ccc(N2CCCC2)c(NC(=O)c2ccc([N+](=O)[O-])o2)c1,28.1% (inactive)
3,CCN(CC)P(=O)(/C(Cl)=C\Nc1c(C)n(C)n(-c2ccccc2)c1=O)N(CC)CC,2.07% (inactive)
4,O=C(c1ccc2nc(N3CCOCC3)sc2c1)N1CCN(c2ccc(Cl)cc2)CC1,39.5% (inactive)
5,Cc1noc(C)c1S(=O)(=O)Nc1ccc(C(=O)N2CCN(c3ccc(F)cc3)CC2)cc1,3.71% (inactive)
6,Cc1ccc(NC(=O)c2cccs2)cc1S(=O)(=O)N(C)C,46.1% (active)
7,CCc1ccc(S(=O)(=O)Nc2cc3c(cc2N2CCCCC2)n(C)c(=O)c(=O)n3C)cc1,18% (inactive)
8,C=CCn1c(C2CC(=O)N(c3ccc(C)cc3)C2)nc2ccccc21 (centres undefined),0.772% (inactive)
9,CC1CCN(Cc2nc3c(c(=O)n(C)c(=O)n3C)n2CCc2ccccc2)CC1,3.96% (inactive)
10,Cc1cccc(N=Nc2c(O)[nH]c3ccc(F)cc23)c1,45% (active)
11,CC1CCN(C(=O)c2cc3nc(C4CC4)cc(C(F)(F)F)n3n2)CC1,16.4% (inactive)
12,COCCCNC(=O)/C(C#N)=C/c1c(N2CCCCCC2)nc2ccccn2c1=O,-2.43% (inactive)
13,O=C(NCCc1ccc(F)cc1)c1ccc(S(=O)(=O)N2CCCCC2)cc1,41.7% (active)
14,CC(C(=O)Nc1ccc(F)c(F)c1F)N1CCCCCC1 (centres undefined),-12.6% (inactive)
15,Cc1cccc(NC(=O)CN2CCN(C(=O)C3CCN(C(=O)/C=C/c4ccccc4)CC3)CC2)c1C,8.87% (inactive)
16,Cc1c(CNCCc2ccccc2)c(C(=O)O)c(C)n1-c1ccccc1,-4.69% (inactive)
17,Cc1cc(SCc2c(F)cccc2Cl)nc(=O)[nH]1,9.07% (inactive)
18,Cn1c(=O)cc(OCCCC(=O)N2CCN(c3ccccn3)CC2)c2ccccc21,13.5% (inactive)
19,NC(=O)c1cc(S(=O)(=O)N2CCCC2)ccc1OCc1ccc(F)cc1,-5.53% (inactive)
20,CCN(CCCCOC(=O)c1ccc(OC)c(OC)c1)C(C)Cc1ccc(OC)cc1 (centres undefined),-1.12% (inactive)
21,Cc1nc2cc(C(F)(F)F)ccc2n1CCNc1nc(-c2cc(Cl)c(N)c(Cl)c2)cs1,3.25% (inactive)
22,N/C(=N\OC(=O)CCc1ccccc1)c1cccnc1,-2.8% (inactive)
23,COc1ccc(CN2CCC(n3nccc3NC(=O)CCCc3ccccc3)CC2)cc1C,4.88% (inactive)
24,Cc1c(C(=O)OC(C)C)sc(NC(=O)c2cccnc2)c1C#N,6.36% (inactive)

row,SMILES,inhibition
1,O=S(=O)(c1ccccc1)N(Cc1cccc(F)c1)c1ccccc1,3.1% (inactive)
2,O=C(CNC(=O)c1ccccc1Br)NNC(=O)c1cccs1,3.43% (inactive)
3,Cn1c(-c2sccc2OCc2cccc(C(F)(F)F)c2)n[nH]c1=S,42.2% (active)
4,Cc1c(NC(=O)C(C)OC(=O)c2c3c(nc4ccccc24)CCC(C)C3)c(=O)n(-c2ccccc2)n1C (centres undefined),-6.65% (inactive)
5,O=C(/C=C/c1ccc(Cl)c([N+](=O)[O-])c1)c1cccnc1,73.9% (active)
6,CCN(c1ccccc1)S(=O)(=O)c1ccc(N)cc1,8.8% (inactive)
7,CCN(C[C@H]1N[C@@](CC)(C(=O)OC)[C@H]2C(=O)N(Cc3ccccc3)C(=O)[C@@H]12)S(=O)(=O)c1ccc(C(F)(F)F)cc1,12.3% (inactive)
8,Cc1nnc(-c2ccc(Oc3ccc(C)c(C)c3)c([N+](=O)[O-])c2)o1,17.1% (inactive)
9,O=C(Nc1ccc2c(c1)CCC2)c1ccc(Br)s1,61.4% (active)
10,Cc1ccc2nc(-c3ccc(Br)cc3)cn2c1,40.3% (active)
11,Cc1ccc(CN(N=Nc2nonc2N)c2nonc2N)c(C)c1,36.7% (inactive)
12,O=C(CSc1cccc[n+]1[O-])c1ccc(Cl)cc1,1.21% (inactive)
13,O=C(Nc1cccc(NC(=O)N2CCN(c3ccccc3)CC2)c1)N1CCN(c2ccccc2)CC1,-4.11% (inactive)
14,Cc1cccc(N(CC(O)CN(C)C)S(=O)(=O)c2ccccc2)c1 (centres undefined),0.713% (inactive)
15,CCCCN(CC)C(=O)CN(C)S(=O)(=O)c1cccc2nsnc12,-12.4% (inactive)
16,COc1cc(NC(=O)c2ccc3c(c2)OCO3)ccc1NC(=O)c1cccs1,11% (inactive)
17,COCCN1C(=O)c2oc3c(C)cc(C)cc3c(=O)c2C1c1cccc(O)c1 (centres undefined),-2.19% (inactive)
18,CC(=NCc1ccc2c(c1)OCO2)C1=C(O)c2ccccc2C1=O,70.5% (active)
19,COc1ccc(CCNC(=O)COC(=O)Cc2cccc(F)c2)cc1,7.57% (inactive)
20,O=C1OCCN1C(=O)[C@H]1[C@H](c2ccc(F)cc2)C(c2ccccc2)=NN1c1ccc(Br)cc1,16.8% (inactive)
21,COc1ccc(C(=O)Nc2ccccc2C(=O)N2CCN(c3ccccc3)CC2)cc1,14.5% (inactive)
22,CCOc1ccc(C(CC(=O)O)n2cnnn2)cc1OC (centres undefined),-1.38% (inactive)
23,CCOC(=O)C1CN(S(=O)(=O)c2ccc(OC)cc2)c2cc(Cl)ccc2O1 (centres undefined),15.1% (inactive)
24,COc1cc(CC(=O)N2CCC(n3nccc3NC(=O)C3CC3)CC2)cc(OC)c1OC,-1.91% (inactive)

row,SMILES,inhibition
1,COC(=O)c1ccc(Oc2nc(Nc3ccc(F)cc3)nc(N3CCCC3)n2)cc1,-20.4% (inactive)
2,N/C(=N\OC(=O)Nc1ccc(Cl)c(Cl)c1)c1ncc(C(F)(F)F)cc1Cl,71.5% (active)
3,CCc1ccc(C(CNc2nc(C(F)(F)F)nc3ccccc23)N(C)C)cc1 (centres undefined),9.55% (inactive)
4,Cc1nc2sc(C(=O)c3ccccc3)c(N)c2c2c1CCCC2,41.5% (active)
5,Fc1ccc(/C=N/n2c(COc3ccccc3)n[nH]c2=S)cc1,40.9% (active)
6,COc1ccc(Oc2coc3cc(OC(=O)c4cncc(Br)c4)ccc3c2=O)cc1,22.3% (inactive)
7,O=C(c1cc(COc2cccc(C(F)(F)F)c2)on1)N1CCSCC1,19.8% (inactive)
8,Cc1ccc(NS(=O)(=O)c2ccc3c(c2)n(C)c(=O)c(=O)n3C)c(C)c1,-2% (inactive)
9,O=C(NC(Nc1nc2ccc([N+](=O)[O-])cc2s1)(C(F)(F)F)C(F)(F)F)c1ccccc1,76.9% (active)
10,CC(=O)N/C(=C\c1ccc(F)cc1)C(=O)NC(Cc1ccccc1)C(=O)O (centres undefined),-0.026% (inactive)
11,O=C(/C=C/Nc1ccccc1)c1cnc(-c2ccccc2)s1,3.58% (inactive)
12,Cn1cnc([N+](=O)[O-])c1Sc1ccccc1,21.8% (inactive)
13,CCOc1ccccc1Oc1cn[nH]c1-c1ccc(OC)cc1O,-79.8% (inactive)
14,COC(=O)Cc1ccc(NC(=S)NCc2ccc(Cl)cc2)cc1,28% (inactive)
15,N/C(=N\OC(=O)CCCC(=O)O)c1ncc(C(F)(F)F)cc1Cl,-12.6% (inactive)
16,C=CCO/N=C(\C)c1c(O)c(C)c(-c2ccccc2)n(-c2ccccc2)c1=O,30.7% (inactive)
17,COc1ccc(C(=O)NC(C)c2nccs2)cc1OC1CCN(C(C)C)CC1 (centres undefined),-15% (inactive)
18,COc1ccc(CN2CCCC(C(=O)N3CCCCC3)C2)cc1 (centres undefined),-13% (inactive)
19,Fc1ccc(-n2c(Cc3ccccc3)nnc2SCc2nc(-c3ccc(Cl)cc3)no2)cc1,41% (active)
20,COc1ccc(-c2oc3ncnc(NCCCO)c3c2-c2ccc(OC)cc2)cc1,17.8% (inactive)
21,CCC(C)N(C(=O)Cn1nc(C)c([N+](=O)[O-])c1C)C1CCS(=O)(=O)C1 (centres undefined),2.63% (inactive)
22,Cc1cc(C)n(CC(O)CN(c2ccccc2)S(=O)(=O)c2ccc3ccccc3c2)n1 (centres undefined),48% (active)
